Source: PubChem BioAssay (Tox21)
Records with an inconclusive call do not appear. Active and inactive are the calls of the source. Unless noted, calls come from the whole dose curve; as a rule, active = well fitted curve in the direction sought with a large enough effect in the repeat runs; inconclusive = weak or mixed curves; inactive = no such curve, though single readings can be large; an effect the other way counts as inactive or inconclusive.

How the values were obtained:
[1] = qHTS assay to identify small molecule antagonists of the sonic hedgehog signaling (Shh) pathway (AID 1259369; calls by dose curve; note: nearly all actives have a fitted effect of over 45% in size)
Summary of the method: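 Stable Gli1-Luc reporter NIH/3T3 clone; quantitative HTS in stimulated mode with conditioned medium. Luminescence measured after 24hr compound treatment at 37 C.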

[2] = target: Estrogen receptor beta (Homo sapiens) (UniProt Q92731); test: qHTS assay to identify small molecule agonists of the estrogen receptor beta (ER-beta) signaling pathway (AID 1259377; active = well fitted activation curve with a large enough effect in the signal ratio in the repeat runs, not every such curve was filed as active; the % refers to the signal ratio)
Summary of the method: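 Measured by fluorescence intensity from a B/G FRET beta-lactamase substrate (2 h, room temperature) in ER-beta-UAS-bla HEK293T cells treated with DMSO-dissolved compounds for 16 hr at 37C and 5% CO2.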

[3] = target: Estrogen receptor beta (Homo sapiens) (UniProt Q92731); test: qHTS assay to identify small molecule antagonists of the estrogen receptor beta (ER-beta) signaling pathway (AID 1259378; active = well fitted inhibition curve with a large enough effect in the signal ratio in the repeat runs, not every such curve was filed as active; the % refers to the signal ratio)
Summary of the method: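 Antagonist mode: compounds added to beta-lactamase reporter HEK293T ER-beta-UAS cells stimulated with E2 (1nM final), 16 hr at 37C. LiveBLAzer B/G FRET substrate, 2 hours room temperature, fluorescence read-out.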

[4] = qHTS assay to identify small molecule agonists of the androgen receptor (AR) signaling pathway in the presence of an antagonist - cell viability counter screen (AID 1259379);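 note: MDA-kb2 human breast cancer cells carrying an MMTV luciferase reporter; series mostly up to about 92 µM; nearly all actives have a fitted effect of over 25% in size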
Summary of the method: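 Nilutamide-containing (3.0uM final) MDA-kb2 cultures, 3,000 cells/well, were treated with compounds across 15 concentrations. After 16 hr at 37C with no CO2, cell viability was determined by CellTiter-Fluor fluorescence in the luciferase assay wells.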

[5] = qHTS assay to identify small molecule agonists of the estrogen receptor beta (ER-beta) signaling pathway - cell viability counter screen (AID 1259380); note: nearly all actives have a fitted effect of over 30% in size
Summary of the method: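 Steps: plate ER-beta-UAS-bla HEK293T cells, rest 6 hr; add compounds in DMSO; incubate 16 hr at 37C, 5% CO2; add FRET substrate 2 hr; add CellTiter-Glo, wait 30 min at room temperature; read luminescence.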

[6] = qHTS assay to identify small molecule antagonists of the estrogen receptor beta (ER-beta) signaling pathway - cell viability counter screen (AID 1259382);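 note: HEK293T cells carrying ER-beta-UAS-bla reporter stimulated with estradiol; series mostly up to about 92 µM; nearly all actives have a fitted effect of over 55% in size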
Summary of the method: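 Viability is scored by CellTiter-Glo luminescence (30 min, room temperature) in ER-beta-UAS-bla HEK293T wells already read for reporter fluorescence. Compound exposure lasts 16 hr at 37C alongside 1nM 17-beta-estradiol in charcoal-stripped serum medium.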

[7] = target: Estrogen receptor (Homo sapiens) (UniProt P03372); test: qHTS assay to identify small molecule agonists of the estrogen receptor alpha (ER-alpha) signaling pathway in the presence of an antagonist (AID 1259383; calls by dose curve; note: top concentration of the series differs between compounds; nearly all actives have a fitted effect of over 15% in size)
Summary of the method: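 Readout was ERE-driven luciferase luminescence in VM7Luc4E2 cells, which express full-length ER-alpha endogenously. Compounds were tested at 15 concentrations for 22hr alongside 10.0nM ICI-182,780 (final concentration).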

[8] = qHTS assay to identify small molecule agonists or antagonists of the thyroid stimulating hormone receptor (TSHR) signaling pathway - wild type cell line counter screen (AID 1259384; calls by dose curve)
Summary of the method: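 Counter screen in untransfected Hek293: compounds (15-point titration, triplicate) plus phosphodiesterase inhibitor Ro20-1724 added after 18 h plating; 30 min RT. Intracellular cAMP via competitive d2/cryptate immunoassay, 1 h incubation.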

[9] = target: Thyrotropin receptor (Homo sapiens) (UniProt P16473); test: qHTS assay to identify small molecule antagonists of the thyroid stimulating hormone receptor (TSHR) signaling pathway (AID 1259385; calls by dose curve; note: nearly all actives have a fitted effect of over 20% in size)
Summary of the method: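 Antagonist mode: compound-treated TSHR-expressing HEK293 cells were stimulated with 1.5 ng/mL TSH (final) in presence of Ro20-1724 for 30 min at RT. HTRF cAMP detection after 1 h; each compound tested at 15 concentrations, triplicate.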

[10] = qHTS assay to identify small molecule agonists of the estrogen receptor alpha (ER-alpha) signaling pathway in the presence of an antagonist - cell viability counter screen (AID 1259386);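 note: series mostly up to about 92 µM; cells exposed to compounds for 22 h at 37 °C before the viability read; nearly all actives have a fitted effect of over 30% in size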
Summary of the method: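 In this counter screen, compound effects on VM7Luc4E2 viability were tested in the presence of the antagonist ICI-182,780 at 10.0nM final. Compounds were dosed at 15 concentrations, exposure lasted 22hr, and the CellTiter-Fluor signal was read.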

[11] = target: Progesterone receptor (Homo sapiens) (UniProt P06401); test: qHTS assay to identify small molecule agonists of the progesterone receptor (PR) signaling pathway (AID 1346784; calls by dose curve; note: nearly all actives have a fitted effect of over 30% in size)
Summary of the method: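 The screen uses PR-UAS-bla HEK 293T cells in charcoal-stripped serum (2%). Compounds are applied for 16 hr at 37C after a 6 hr pre-incubation, and reporter activity is detected with a FRET beta-lactamase substrate after 2 hr at room temperature.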

[12] = target: Progesterone receptor (Homo sapiens) (UniProt P06401); test: qHTS assay to identify small molecule antagonists of the progesterone receptor (PR) signaling pathway (AID 1346795; active = well fitted inhibition curve with a large enough effect in the signal ratio in the repeat runs, not every such curve was filed as active; the % refers to the signal ratio)
Summary of the method: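 After 6 hr plating at 37C in 2% stripped-serum medium, PR-UAS-bla HEK293T cells got compounds, then 1 nM R5020. Sixteen hours later, LiveBLAzer substrate was applied for 2 hr at room temperature and fluorescence was recorded.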

[13] = qHTS assay to identify small molecule antagonists of the progesterone receptor (PR) signaling pathway - cell viability counter screen (AID 1346798); note: series mostly up to about 92 µM; nearly all actives have a fitted effect of over 50% in size
Summary of the method: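 Viability was determined by ATP-based luminescence (CellTiter-Glo) in PR-UAS-bla HEK293T cells cultured in 2% charcoal-stripped serum and incubated 16 hr with compounds under R5020 stimulation.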

[14] = qHTS assay to identify small molecule agonists of the progesterone receptor (PR) signaling pathway - cell viability counter screen (AID 1346799; calls by dose curve; note: nearly all actives have a fitted effect of over 45% in size)
Summary of the method: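 Viability was scored by ATP luminescence (CellTiter-Glo, 30 min, room temperature) in the same wells used for the reporter readout, after 16 hr compound exposure of PR-UAS-bla HEK293T cells.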

[15] = qHTS assay to identify small molecule antagonists of the TGF-beta/Smad signaling pathway - cell viability counter screen (AID 1346824); note: nearly all actives have a fitted effect of over 50% in size
Summary of the method: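 Cytotoxicity counter-screen run in the same wells as the beta-lactamase Smad reporter read: CellTiter-Glo luminescence after 30 min at room temperature. HEK 293T SBE-bla cells had 5 hr compound exposure at 37 C with TGF-beta1 (0.25 ng/mL stock).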

[16] = qHTS assay to identify small molecule agonists of the TGF-beta/Smad signaling pathway - cell viability counter screen (AID 1346829); note: top concentration of the series differs between compounds; nearly all actives have a fitted effect of over 45% in size
Summary of the method: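 Here the cytotoxicity of library compounds is measured in SBE-bla HEK 293T cells treated for 5 hr, using CellTiter-Glo added to wells already read for the beta-lactamase reporter.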

[17] = qHTS assay to identify small molecule agonists of the TGF-beta/Smad signaling pathway (AID 1346859; active = well fitted activation curve with a large enough effect in the signal ratio in the repeat runs, not every such curve was filed as active; the % refers to the signal ratio; note: series mostly up to about 77 µM)
Summary of the method: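 Dual-wavelength fluorescence (460/530 nm emission) quantified beta-lactamase expression under the Smad binding element in HEK 293T cells following 5 hr compound treatment at 37 C.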

[18] = target: Thyrotropin-releasing hormone receptor (Homo sapiens) (UniProt P34981); test: qHTS assay to identify small molecule antagonists of the thyrotropin-releasing hormone receptor (TRHR) signaling pathway (AID 1346877; active = well fitted inhibition curve with a large enough effect in the repeat runs, not every such curve was filed as active; note: series mostly up to about 51 µM)
Summary of the method: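 Kinetic fluorescence (3 min, 1 s resolution) following stimulation with TRH at 1 nM final; HEK293 cells bearing human TRHR; 5 min compound preincubation at RT; concentration-response over 15 points, triplicates.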

[19] = target: Thyrotropin-releasing hormone receptor (Homo sapiens) (UniProt P34981); test: qHTS assay to identify small molecule agonists of the thyrotropin-releasing hormone receptor (TRHR) signaling pathway (AID 1346891; calls by dose curve;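 note: HEK293 cells expressing TRHR with calcium dye readout; series mostly up to about 58 µM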)
Summary of the method: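 Kinetic fluorescence (3 min, 1 s intervals) reported intracellular calcium after compound transfer onto TRHR-Hek293 cells pre-loaded with dye for 2 h at 37 °C.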
% is set by controls: 0 for no effect and ±100 for the full control effect.

Sequence of Estrogen receptor (Homo sapiens) (P03372 whole entry, looked up): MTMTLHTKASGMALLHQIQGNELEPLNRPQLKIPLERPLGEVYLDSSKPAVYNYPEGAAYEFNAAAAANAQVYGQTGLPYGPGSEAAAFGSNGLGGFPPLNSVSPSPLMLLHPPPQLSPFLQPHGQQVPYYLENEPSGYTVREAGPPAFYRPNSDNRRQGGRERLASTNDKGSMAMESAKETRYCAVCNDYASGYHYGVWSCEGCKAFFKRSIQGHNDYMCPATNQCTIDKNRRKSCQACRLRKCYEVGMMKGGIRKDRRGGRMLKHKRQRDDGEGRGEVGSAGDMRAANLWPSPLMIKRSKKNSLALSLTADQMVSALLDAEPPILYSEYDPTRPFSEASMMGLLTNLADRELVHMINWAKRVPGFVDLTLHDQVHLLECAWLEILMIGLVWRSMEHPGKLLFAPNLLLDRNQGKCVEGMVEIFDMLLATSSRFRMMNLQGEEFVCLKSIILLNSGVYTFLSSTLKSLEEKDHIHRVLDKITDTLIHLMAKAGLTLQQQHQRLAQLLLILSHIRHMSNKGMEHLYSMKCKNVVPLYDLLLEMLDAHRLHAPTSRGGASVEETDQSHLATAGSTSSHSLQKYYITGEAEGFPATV
Sequence of Progesterone receptor (Homo sapiens) (P06401 whole entry, looked up): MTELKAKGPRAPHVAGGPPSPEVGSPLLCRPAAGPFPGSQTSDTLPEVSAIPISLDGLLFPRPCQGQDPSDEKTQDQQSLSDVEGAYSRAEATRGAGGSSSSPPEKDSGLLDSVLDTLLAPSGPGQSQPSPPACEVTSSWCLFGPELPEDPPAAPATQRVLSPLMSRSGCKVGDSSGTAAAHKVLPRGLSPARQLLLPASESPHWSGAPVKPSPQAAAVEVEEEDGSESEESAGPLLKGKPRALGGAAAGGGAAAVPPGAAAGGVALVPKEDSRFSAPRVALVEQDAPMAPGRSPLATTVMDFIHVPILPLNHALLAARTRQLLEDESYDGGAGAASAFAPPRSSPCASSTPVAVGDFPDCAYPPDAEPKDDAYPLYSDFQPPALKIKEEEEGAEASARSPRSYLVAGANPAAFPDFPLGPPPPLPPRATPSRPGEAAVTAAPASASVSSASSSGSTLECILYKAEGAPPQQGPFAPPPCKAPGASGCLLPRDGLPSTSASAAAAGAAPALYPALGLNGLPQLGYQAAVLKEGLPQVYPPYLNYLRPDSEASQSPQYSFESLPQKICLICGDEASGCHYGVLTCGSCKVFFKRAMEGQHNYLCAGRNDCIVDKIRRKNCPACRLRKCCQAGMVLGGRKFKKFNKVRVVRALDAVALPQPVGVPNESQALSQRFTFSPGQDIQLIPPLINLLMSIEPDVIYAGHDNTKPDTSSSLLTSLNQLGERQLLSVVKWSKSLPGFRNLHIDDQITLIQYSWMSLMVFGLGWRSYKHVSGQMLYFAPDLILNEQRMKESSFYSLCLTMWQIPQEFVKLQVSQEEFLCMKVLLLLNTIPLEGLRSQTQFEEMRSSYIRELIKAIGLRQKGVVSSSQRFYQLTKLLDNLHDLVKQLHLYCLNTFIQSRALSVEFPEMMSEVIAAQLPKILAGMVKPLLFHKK
Sequence of Thyrotropin receptor (Homo sapiens) (P16473 whole entry, looked up): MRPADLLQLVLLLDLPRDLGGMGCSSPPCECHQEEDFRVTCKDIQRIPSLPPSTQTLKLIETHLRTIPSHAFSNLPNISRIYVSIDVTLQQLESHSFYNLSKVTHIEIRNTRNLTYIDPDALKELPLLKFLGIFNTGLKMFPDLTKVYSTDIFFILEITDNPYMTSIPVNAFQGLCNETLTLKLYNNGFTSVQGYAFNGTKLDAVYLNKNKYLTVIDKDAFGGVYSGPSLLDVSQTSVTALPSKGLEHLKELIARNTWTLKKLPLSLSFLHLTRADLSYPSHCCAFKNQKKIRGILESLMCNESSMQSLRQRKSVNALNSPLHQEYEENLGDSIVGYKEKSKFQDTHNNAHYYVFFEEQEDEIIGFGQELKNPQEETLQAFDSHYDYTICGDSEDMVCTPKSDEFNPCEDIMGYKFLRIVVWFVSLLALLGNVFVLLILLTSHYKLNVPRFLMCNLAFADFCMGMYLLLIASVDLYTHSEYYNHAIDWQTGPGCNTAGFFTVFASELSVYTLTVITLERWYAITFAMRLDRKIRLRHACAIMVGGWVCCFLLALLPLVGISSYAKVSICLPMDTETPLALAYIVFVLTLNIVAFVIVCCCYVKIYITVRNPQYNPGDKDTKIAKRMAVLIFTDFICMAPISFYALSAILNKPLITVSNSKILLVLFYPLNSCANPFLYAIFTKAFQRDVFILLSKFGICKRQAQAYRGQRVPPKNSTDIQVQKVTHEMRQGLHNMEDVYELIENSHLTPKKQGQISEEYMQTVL
Sequence of Estrogen receptor beta (Homo sapiens) (Q92731 whole entry, looked up): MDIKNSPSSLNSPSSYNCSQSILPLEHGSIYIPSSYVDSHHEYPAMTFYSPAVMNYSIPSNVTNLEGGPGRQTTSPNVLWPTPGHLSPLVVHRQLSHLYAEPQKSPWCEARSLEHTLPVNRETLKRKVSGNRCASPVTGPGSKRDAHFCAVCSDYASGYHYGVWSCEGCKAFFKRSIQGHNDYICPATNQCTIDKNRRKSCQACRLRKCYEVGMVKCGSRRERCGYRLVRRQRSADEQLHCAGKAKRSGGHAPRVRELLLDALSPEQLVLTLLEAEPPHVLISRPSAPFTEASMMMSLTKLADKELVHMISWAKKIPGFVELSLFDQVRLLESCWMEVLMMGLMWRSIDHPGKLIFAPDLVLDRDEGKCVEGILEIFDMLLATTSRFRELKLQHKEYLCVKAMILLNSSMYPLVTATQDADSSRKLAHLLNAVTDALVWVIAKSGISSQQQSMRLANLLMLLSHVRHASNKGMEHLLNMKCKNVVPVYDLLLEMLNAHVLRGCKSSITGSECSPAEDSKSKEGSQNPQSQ
Sequence of Thyrotropin-releasing hormone receptor (Homo sapiens) (P34981 whole entry, looked up): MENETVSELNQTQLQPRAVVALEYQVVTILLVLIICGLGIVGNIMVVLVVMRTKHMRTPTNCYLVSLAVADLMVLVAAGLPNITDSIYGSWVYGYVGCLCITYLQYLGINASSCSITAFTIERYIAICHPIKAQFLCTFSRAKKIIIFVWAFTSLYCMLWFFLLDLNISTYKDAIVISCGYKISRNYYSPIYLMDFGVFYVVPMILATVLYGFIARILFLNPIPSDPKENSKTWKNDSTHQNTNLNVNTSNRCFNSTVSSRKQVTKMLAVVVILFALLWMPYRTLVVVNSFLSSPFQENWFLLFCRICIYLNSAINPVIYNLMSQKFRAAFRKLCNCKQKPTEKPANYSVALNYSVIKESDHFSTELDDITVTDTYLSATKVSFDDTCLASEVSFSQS

Cc1[nH]c(C)c(Cl)c(=O)c1Cl
inactive: activity change, negative = inhibition [1] 33.7% [at 19 µM] | activation [2] 0.451% [at 19 µM] | activity, negative = inhibition [3] 9.97% [at 19 µM] | activity change, negative = cytotoxicity [4] 0.0878% [at 19 µM] | activity change, negative = cytotoxicity [5] 2.64% [at 19 µM] | activity change, negative = cytotoxicity [6] 0.273% [at 19 µM] | Potency [7] | cAMP activity change [8] 6.03% [at 18.9 µM, active compounds read high] | activity change, negative = inhibition [9] 4.84% [at 19 µM] | activity change, negative = cytotoxicity [10] -1.35% [at 19 µM] | activation [11] 2.04% [at 19 µM] | activity change, negative = inhibition [12] 4.44% [at 18.9 µM] | activity change, negative = cytotoxicity [13] 10.6% [at 18.9 µM] | activity change, negative = cytotoxicity [14] 5.96% [at 19 µM] | viability change, negative = cytotoxic [15] 5.33% [at 15.8 µM] | activity change, negative = cytotoxicity [16] 5.04% [at 15.8 µM] | activation [17] 0.225% [at 15.8 µM] | activity, negative = inhibition [18] 2.83% [at 10.5 µM] | activation [19] -1.18% [at 11.8 µM]

CCCCO
inactive: Potency [1] | Potency [2] | Potency [3] | Potency [4] | Potency [5] | Potency [6] | Potency [8] | Potency [9] | Potency [10] | Potency [11] | Potency [12] | Potency [13] | Potency [14] | Potency [15] | outcome [16] | Potency [17]

O=C1OC(=O)C2C3C=CC(C3)C12 (stereo not given)
inactive: Potency [1] | Potency [2] | Potency [3] | Potency [4] | Potency [5] | Potency [6] | Potency [8] | Potency [10] | Potency [11] | Potency [12] | Potency [13] | Potency [15] | outcome [16] | Potency [17] | outcome [18] | Potency [19]

CCOC(=O)Cc1cccc2ccccc12
inactive: Potency [1] | Potency [2] | Potency [3] | Potency [4] | Potency [5] | Potency [6] | Potency [7] | Potency [8] | Potency [9] | Potency [10] | Potency [11] | Potency [12] | Potency [13] | Potency [14] | Potency [15] | outcome [16] | Potency [17] | outcome [18] | Potency [19]

CCC(C)(C)CC
inactive: Potency [1] | Potency [2] | Potency [3] | Potency [4] | Potency [5] | Potency [6] | Potency [10] | Potency [12] | Potency [13] | Potency [14] | Potency [15] | outcome [16] | Potency [17]

OC[C@H]1O[C@@H](OCCc2ccc(O)cc2)[C@H](O)[C@@H](O)[C@@H]1O
inactive: Potency [1] | Potency [2] | Potency [3] | Potency [5] | Potency [6] | Potency [7] | Potency [10] | Potency [11] | Potency [12] | Potency [13] | Potency [14] | Potency [15] | outcome [16] | Potency [17] | outcome [18] | Potency [19]

O=C(NCC1CN(c2ccc(N3CCOCC3=O)cc2)C(=O)O1)c1ccc(Cl)s1 (stereo not given)
inactive: Potency [1] | Potency [2] | Potency [3] | Potency [4] | Potency [7] | Potency [8] | Potency [9] | Potency [10] | Potency [11] | Potency [12] | Potency [13] | Potency [15] | outcome [16] | Potency [17] | outcome [18] | Potency [19]
